Test results published in PubChem BioAssay AID624330 (Southern Research Specialized Biocontainment Screening …, 2012).
Screen size: about 340,000 compounds; about 2,100 (0.62%) were called active.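 Rule for the calls: active = first-screen hits whose inhibition reached a set limit at any dose in the follow-up dose series; inconclusive = inhibition above the set first-screen limit but never retested; inactive = the rest.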 A selection follows. Entries with a potency or affinity are not part of this list.

Target: Rac GTPase-activating protein 1 (Homo sapiens) (UniProt Q9H0H5)
Sequence (Q9H0H5 whole entry, looked up): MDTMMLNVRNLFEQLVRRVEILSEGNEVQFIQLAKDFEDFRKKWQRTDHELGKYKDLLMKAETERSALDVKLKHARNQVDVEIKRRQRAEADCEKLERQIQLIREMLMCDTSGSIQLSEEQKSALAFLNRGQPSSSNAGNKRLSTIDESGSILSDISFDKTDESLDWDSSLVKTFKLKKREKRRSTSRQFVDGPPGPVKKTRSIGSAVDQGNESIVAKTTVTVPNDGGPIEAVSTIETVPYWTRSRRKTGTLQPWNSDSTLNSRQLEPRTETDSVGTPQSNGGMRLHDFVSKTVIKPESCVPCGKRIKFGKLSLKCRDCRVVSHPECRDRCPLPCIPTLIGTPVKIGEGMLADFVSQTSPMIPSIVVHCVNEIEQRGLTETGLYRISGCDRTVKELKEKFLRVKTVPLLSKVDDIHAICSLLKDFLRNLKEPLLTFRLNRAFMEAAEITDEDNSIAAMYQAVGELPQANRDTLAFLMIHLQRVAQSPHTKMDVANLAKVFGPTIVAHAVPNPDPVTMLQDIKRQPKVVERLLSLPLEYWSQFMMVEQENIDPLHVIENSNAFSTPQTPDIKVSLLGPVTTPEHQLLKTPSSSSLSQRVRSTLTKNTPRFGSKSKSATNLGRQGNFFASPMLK
Experiment: blockers of MgcRacGAP-driven Rac1 GTP hydrolysis – biochemical, ADP Hunter fluorescence, primary and confirmatory, confirmation (AID 624330);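 note: fluorescence reports GDP produced by GAP-driven GTP hydrolysis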
Conditions: MgcRacGAP-stimulated Rac1 GTP hydrolysis, at 30 µM, stronger effect = higher value, GST-tagged Rac1 F28L mutant substrate

inhibition, inactive:
Clc1ccc(-c2csc(Nc3ccccc3)[n+]2Cc2ccco2)c(Cl)c1 4.62%
COC(=O)c1c(C(=O)OC)c2ccccn2c1C(=O)c1ccc([N+](=O)[O-])cc1 -6.01%
Nc1cccc(-c2nc3ccc(N)cc3s2)c1 10.5%
Nc1nc2ccc(Br)cc2s1 1.67%
Nc1ccc2sc(N)nc2c1 19.6%
Cc1nc2ccc(N)cc2s1 5.78%
Nc1ccc2nc(-c3ccccc3)sc2c1 4.03%
Nc1ccc(-c2nc3cc(N)ccc3s2)cc1 7.4%
COc1cccc(NC(=O)CN(C)C(=O)/C=C/c2ccc3ccccc3n2)c1 0.53%
COc1ccc(-c2nc(N3CCOCC3)nc3n[nH]c(N)c23)cc1 -3.94%
COc1ccc(CCN(C)C2CCCN(S(=O)(=O)c3ccccc3)C2)cc1OC (stereo unspecified) 10.3%
O=C(CSc1ncn[nH]1)Nc1ccc(Cl)c(Cl)c1 12.3%
O=C(O)/C=C/C(=O)Nc1ccc(OCc2ccccc2)cc1 11.5%
CCOc1[nH]n(-c2ccc(Cl)cc2)c(=O)c1C=NCc1cccnc1 7.22%
CC1CCC/C(=C\Nc2ccc(C(=O)O)cc2)C1=O (stereo unspecified) -1.76%
O=C1OCC/C1=C\c1ccccc1 5.73%
CC1CCCC(=C\c2ccccc2)/C1=N/O (stereo unspecified) 9.75%
O=C1OCCC1=Cc1ccccc1 -4.26%
O=C(NC1CCS(=O)(=O)C1)c1cnccn1 (stereo unspecified) 6.19%
O=C(c1scc2c1CCCC2)N1CCOCC1 5.17%
O=C(Nn1c(-c2ccc(Br)cc2)nc2ccccc2c1=O)c1cccnc1 2.47%
CCCN(CCC)CC(O)CN1C(=O)NC(C)(C)C1=O (stereo unspecified) -0.64%
COc1ccc(C(=O)CSc2nnc(-c3cccnc3)n2Cc2ccco2)cc1 9.77%
CCCCC(=O)NCc1ccc2c(c1)cc(C)n2C 7.65%
CCCCn1c(N)nc2ccccc21 1.51%
Cc1ccc(N2CC(C(=O)NC(C)CCc3ccccc3)CC2=O)cc1 (stereo unspecified) 1.14%
Cc1cc(OCn2ccc(C(=O)O)n2)ccc1Cl 15.5%
O=C(c1ccccc1)c1ccccc1C(=O)N1CCN(Cc2ccccc2F)CC1 15.4%
O=C(O)c1ccccc1C(=O)N1CCN(Cc2ccc3c(c2)OCO3)CC1 6.42%
CCCNC(=S)N1CCN(Cc2ccc3c(c2)OCO3)CC1 23.5%
O=C(c1cccc2ccccc12)N1CCN(Cc2ccccc2F)CC1 30.9%
O=C(c1ccccc1Cl)N1CCN(Cc2ccc3c(c2)OCO3)CC1 1.05%
CCNC(=S)N1CCN(Cc2ccc3c(c2)OCO3)CC1 3.54%
O=C(/C=C/c1cccc(F)c1)N1CCN(c2ccccn2)CC1 6.78%
CCOc1ccc(OCCC(=O)Nc2ccc(N3CCOCC3)cc2N2CCOCC2)cc1 4.37%
COC(=O)c1ccsc1NC(=O)CN1CCN(c2ncccn2)CC1 -6.48%
O=C(CSc1nc2ncc(Cl)cc2[nH]1)N1CCC(Cc2ccccc2)CC1 5.18%
O=C(COc1ccccc1[N+](=O)[O-])Nc1cccc(Cl)c1N1CCOCC1 9.17%
COc1cc(OC)c(OC)cc1CNc1cc(C)ccc1OC 14.2%
COc1ccccc1CNc1cc(C)ccc1C -1.27%
COc1cccc(CNc2nn[nH]n2)c1OC 3.59%
COc1cc(CNc2cc(C)ccc2C)cc(OC)c1OC 6.31%
COc1ccccc1CNc1cc(-c2ccccc2)ccc1OC 7.7%
COc1ccc(CNc2cc(C)ccc2C)c(OC)c1OC 14.2%
O=C(c1nn2c(C(F)(F)F)cc(-c3ccccc3)nc2c1Cl)N1CCN2CCCC2C1 (stereo unspecified) 3.99%
CC(C)c1ccc(NC(=O)NC2CCN(CC(=O)Nc3cccc4ccccc34)CC2)cc1 13.1%
CNC(=O)C[C@H]1C(=O)N(C2CCCCC2)C[C@@H]1CSC 16.8%
Cc1ccccc1Nc1ncnc2c1cnn2C 12.2%
O=C(c1ccc(Cl)c(S(=O)(=O)N2CCOCC2)c1)N1CCCC1 3.9%
O=C(N1CCCCC1)N1CCN(S(=O)(=O)c2ccc(Cl)cc2)CC1 4.45%
CC(=O)n1c2ccccc2c2nc(NC(C)C)sc21 5.24%
C=CCNc1nc2c3ccccc3n(C(C)=O)c2s1 24.6%
COc1cc(C(=O)NCc2nnc(SCC(=O)N3CCCCC3)o2)cc(OC)c1OC 6.92%
CC1=C/C(=C(/c2ccc(O)c(C)c2)c2ccccc2S(=O)(=O)O)C=CC1=O 19.7%
CC1=CC(=O)C=C/C1=C(/c1ccc(O)cc1C)c1ccccc1S(=O)(=O)O 9.36%
Cc1cc(C(=O)CS(=O)(=O)c2ccccc2)cc(C)c1O 10.7%
CC1=C/C(=C(\c2ccc(O)c(C)c2)c2ccccc2S(=O)(=O)O)C=CC1=O 3.41%
COc1cc(OC)cc(C(C(=O)NCc2ccccc2)N(Cc2ccco2)C(=O)c2ccno2)c1 (stereo unspecified) 5.98%
CCc1cc2c(C)ccc(C)c2nc1SCC(=O)Nc1c(C)[nH]c(=O)[nH]c1=O -14.5%
CCOC(=O)/C(=N\Nc1ccccc1)P(=O)(c1ccccc1)c1ccccc1 5.15%
COc1ccc(C(CNC(=O)CSc2ccccc2C)N(C)C)cc1 (stereo unspecified) 6.46%
COC(=O)c1c(NC(=O)CSc2nnnn2-c2ccccc2)sc2c1CCC(C(C)(C)C)C2 (stereo unspecified) 5.4%
CC1CCCC=CC2CC(OC(=O)CN(C)C)CC2C(O)C=CC(=O)O1 (stereo unspecified) 3.18%
CC1CCC/C=C/C(=O)c2c(O)cc(O)cc2CC(=O)O1 (stereo unspecified) -7.81%
Cc1ccccc1NC(=O)/C(C#N)=C\c1cccnc1 16.7%
COc1ccccc1NC(=O)/C(C#N)=C/c1cccnc1 4.24%
